Screen size: about 39,000 compounds; about 3,300 (8.5%) were called active. The entries come from a sample that favours actives as a whole.

This test concerns HepG2. As to the kind of experiment: cytotoxicity call (relative viability < 0.9). The settings on record: 10 µM.
Take `Cc1cc2nc3c(=O)[nH]c(=O)nc-3n(C[C@@H](O)[C@@H](O)[C@@H](O)CO)c2cc1C`: the cytotoxicity call is “inactive”.
As to `Cc1ccc(S(=O)(=O)Nc2ccc3c(c2)C(=O)N([C@@H](C)CO)C[C@H](C)[C@H](CN(C)C(=O)Nc2ccc(F)cc2)OCCCC[C@@H](C)O3)cc1`, the cytotoxicity call is “inactive”.
As to `COCCOC(=O)N1C(=O)[C@@]2(c3ccccc31)[C@H](C(=O)Nc1nc3ccccc3s1)[C@H]1C(=O)O[C@H](c3ccccc3)[C@H](c3ccccc3)N1[C@@H]2c1ccc(OCCO)cc1`, the cytotoxicity call was “inactive”.
For the compound `COc1cccc(NC(=O)N[C@H]2C=C[C@H](CC(=O)N3CCN(C)CC3)O[C@@H]2CO)c1`, the cytotoxicity call was “inactive”.
Turning to `C[C@@H]1CN([C@H](C)CO)C(=O)c2cccc(NC(=O)C3CCOCC3)c2O[C@H]1CN(C)Cc1ccc(C(=O)O)cc1`, the cytotoxicity call was “inactive”.
The entry for `CO[C@H]1CCN(C(=O)CN(C)C)[C@@H]2CCO[C@@H]12` is “inactive”; for `O=C(C[C@H]1C[C@H]2c3cc(NC(=O)NC4CCCC4)ccc3O[C@H]2[C@H](CO)O1)NCc1ccc(Oc2ccccc2)cc1` it is “active”; for `Cc1ccc(S(=O)(=O)N(C)C[C@@H]2Oc3c(NC(=O)Nc4ccc(C(F)(F)F)cc4)cccc3C(=O)N([C@@H](C)CO)C[C@H]2C)cc1` it is “inactive”.
With `COc1cccc(S(=O)(=O)N(C)C[C@@H]2OCc3cn(nn3)CCCC(=O)N([C@@H](C)CO)C[C@@H]2C)c1`, the cytotoxicity call was “inactive”.
The entry for `C[C@@H]1CN([C@@H](C)CO)C(=O)c2cccc(NS(=O)(=O)c3ccc(F)cc3)c2O[C@H]1CN(C)CC1CC1` is “inactive”; for `COc1ccc(CN(C)C[C@H]2OCCCC[C@H](C)Oc3ccc(NC(=O)Nc4ccc(OC)cc4)cc3C(=O)N([C@H](C)CO)C[C@H]2C)cc1` it is “active”; for `COc1ccc(CN(C)C[C@H]2OCCCC[C@H](C)Oc3ccc(NS(=O)(=O)c4ccc(F)cc4)cc3C(=O)N([C@H](C)CO)C[C@@H]2C)cc1` it is “inactive”.
Turning to `CNC(=O)Cc1cnc(N)s1`, the cytotoxicity call is “inactive”.
The entry for `Cl.Cl.N=C(N)N` is “inactive”; for `Cc1noc(C)c1NC(=O)Nc1ccc2c(c1)CC(=O)N([C@H](C)CO)C[C@@H](C)[C@@H](CN(C)C(=O)NC(C)C)O2` it is “inactive”.
Consider `CCOC(=O)[C@H]1C/C=C/C[C@H](C(=O)OCC)C(=O)O[C@H]2[C@@H](OC)O[C@H](CO)[C@@H](OC(=O)Nc3cccc(F)c3)[C@@H]2OC1=O`, for which the cytotoxicity call is “active”.
`C[C@@H]1CN([C@@H](C)CO)C(=O)CCCn2nncc2CO[C@@H]1CN(C)C(=O)Nc1ccc2c(c1)OCCO2`: the cytotoxicity call is “inactive”.
In the case of `Cn1cnc(S(=O)(=O)N2C[C@@H](O)COC[C@H]3O[C@H](CC(=O)NC4Cc5ccccc5C4)CC[C@@H]32)c1`, the cytotoxicity call is “inactive”.
`C[C@@H](CO)N1C(=O)[C@@H]2[C@H]3C(=O)OCCC=C[C@H]3O[C@]23C=CCN(Cn2nnc4ccccc42)C(=O)[C@@H]13`: the cytotoxicity call was “inactive”.
On to `C[C@@H]1CCCCO[C@@H](CN(C)Cc2ccc(C(=O)Nc3ccccc3N)cc2)[C@H](C)CN([C@H](C)CO)C(=O)c2cc(N(C)C)ccc2O1`, for which the cytotoxicity call was “active”.
The entry for `C[C@@H]1CN([C@@H](C)CO)C(=O)c2cccc(NC(=O)Nc3ccc(C(F)(F)F)cc3)c2O[C@@H]1CN(C)Cc1ccc(-c2ccccc2)cc1` is “inactive”.
Turning to `NCC(O)c1ccc(O)c(O)c1.O=C(O)C(O)C(O)C(=O)O` (centres undefined), the cytotoxicity call was “active”.
For the compound `C[C@H](CO)N1C[C@H](C)[C@H](CN(C)C(=O)C2CCCCC2)OCCCC[C@H](C)Oc2ccc(NC(=O)C3CCCCC3)cc2C1=O`, the cytotoxicity call is “inactive”.
For `COc1ccc(NC(=O)Nc2ccc3c(c2)C(=O)N([C@H](C)CO)C[C@H](C)[C@@H](CN(C)S(=O)(=O)c2ccc(OC)cc2)OCCCC[C@@H](C)O3)cc1`, the cytotoxicity call is “inactive”.
In the case of `CCS(=O)(=O)N1C[C@]2(CN(Cc3cccc(c3)Cl)[C@H](CO)c3c2c2ccc(cc2n3C)OC)C1`, the cytotoxicity call is “inactive”.
The entry for `Cc1noc(C)c1NC(=O)Nc1ccc2c(c1)C(=O)N([C@@H](C)CO)C[C@@H](C)[C@@H](CN(C)C(=O)Nc1ccc(F)cc1)OCCCC[C@@H](C)O2` is “inactive”; for `O=C1C[C@@H](c2ccc(O[C@@H]3O[C@H](CO)[C@@H](O)[C@H](O)[C@H]3O)cc2)Oc2cc(O)ccc21` it is “inactive”.
Take `CC(C)NC(=O)Nc1cccc2c1O[C@H](CN(C)Cc1ccc(Oc3ccccc3)cc1)[C@@H](C)CN([C@@H](C)CO)C2=O`: the cytotoxicity call is “active”.
Regarding `C[C@@H]1CN([C@H](C)CO)C(=O)Cc2cc(NC(=O)CCN3CCOCC3)ccc2O[C@@H]1CN(C)Cc1ccncc1`, the cytotoxicity call is “inactive”.
As for `C[C@@H]1CCCCO[C@H](CN(C)Cc2ccccc2)[C@@H](C)CN([C@@H](C)CO)C(=O)c2cc(NC(=O)Nc3ccc4c(c3)OCO4)ccc2O1`, the cytotoxicity call was “inactive”.
The entry for `C[C@@H]1CN([C@@H](C)CO)C(=O)c2cc(NC(=O)Cc3ccccc3)ccc2O[C@@H](C)CCCCO[C@H]1CN(C)Cc1ccncc1` is “inactive”.
For the compound `O=C(CCc1cn(-c2ccc(C[C@H]3C(=O)O[C@@H](Cc4ccccc4)[C@H]4[C@@H]5C=CCCC=C5CN43)cc2)nn1)NO`, the cytotoxicity call was “inactive”.
`C[C@@H]1CN([C@@H](C)CO)C(=O)c2cc(NC(=O)Nc3cccc4ccccc34)ccc2O[C@H]1CN(C)Cc1ccc2c(c1)OCO2`: the cytotoxicity call was “inactive”.
As for `C[C@@H]1CN([C@H](C)CO)C(=O)c2cc(NS(=O)(=O)c3ccc(Cl)cc3)ccc2O[C@@H]1CN(C)Cc1ccc(-c2ccccc2)cc1`, the cytotoxicity call is “active”.
The entry for `C[C@@H]1CCCCO[C@H](CN(C)S(=O)(=O)c2ccc(F)cc2)[C@H](C)CN([C@H](C)CO)C(=O)c2cc(NC(=O)Nc3cccc4ccccc34)ccc2O1` is “inactive”; for `COc1ccc(NC(=O)Nc2ccc3c(c2)CC(=O)N([C@@H](C)CO)C[C@@H](C)[C@@H](CN(C)Cc2ccc(C(F)(F)F)cc2)O3)cc1` it is “active”.
The entry for `Cc1noc(C)c1S(=O)(=O)N(C)C[C@@H]1Oc2ccc(NS(=O)(=O)c3ccc(Cl)cc3)cc2CC(=O)N([C@@H](C)CO)C[C@@H]1C` is “inactive”.
Then `Cn1cc(S(=O)(=O)Nc2ccc3c(c2)OCCO3)c(=O)n(C)c1=O`, with “inactive”.
For `C[C@H](CO)N1C[C@H](C)[C@H](CN(C)S(=O)(=O)c2ccc(C#N)cc2)Oc2ncc(-c3ccc(F)cc3)cc2C1=O`, the cytotoxicity call was “inactive”.
Then `Cc1cc(C(=O)Nc2cccc3c2O[C@H](CN(C)S(=O)(=O)c2cccs2)[C@@H](C)CN([C@H](C)CO)C3=O)n(C)n1`, with “inactive”.
The entry for `CC(C)NC(=O)N(C)C[C@H]1Oc2ccc(NC(=O)Cn3cnnn3)cc2CC(=O)N([C@H](C)CO)C[C@H]1C` is “inactive”; for `Cc1sccc1-c1csc(N)n1` it is “inactive”.
Regarding `C[C@H](NC(=O)C[C@H]1C[C@@H]2c3cc(NC(=O)Nc4ccc(C(F)(F)F)cc4)ccc3O[C@@H]2[C@@H](CO)O1)c1ccccc1`, the cytotoxicity call was “inactive”.
`NCc1cnc(Nc2ccccc2)nc1`: the cytotoxicity call was “inactive”.
Take `Cc1ccc(S(=O)(=O)Nc2ccc3c(c2)C(=O)N([C@H](C)CO)C[C@H](C)[C@@H](CN(C)S(=O)(=O)c2ccc(Cl)cc2)OCCCC[C@H](C)O3)cc1`: the cytotoxicity call was “active”.
Turning to `COc1ccc(NC(=O)Nc2ccc3c(c2)CC(=O)N([C@H](C)CO)C[C@H](C)[C@H](CN(C)Cc2ccc(-c4ccccc4)cc2)O3)cc1`, the cytotoxicity call is “active”.
On to `CN1C(=O)c2cc(NS(=O)(=O)c3ccc(F)cc3)ccc2OC[C@@H]2O[C@@H](CC(=O)NCC(F)(F)F)CC[C@H]21`, for which the cytotoxicity call is “inactive”.
With `COC(=O)[C@@H]1CC(=O)N(C(C)C)C1`, the cytotoxicity call was “inactive”.
As to `COc1ccc(NC(=O)N(C)C[C@H]2OCCCC[C@@H](C)Oc3ccc(NS(=O)(=O)c4c(C)noc4C)cc3C(=O)N([C@@H](C)CO)C[C@H]2C)cc1`, the cytotoxicity call is “inactive”.
`CC1OC(n2cc(F)c(=O)[nH]c2=O)C(O)C1O` (centres undefined): the cytotoxicity call was “inactive”.
Take `COc1ccc(S(=O)(=O)Nc2ccc3c(c2)C(=O)N([C@@H](C)CO)C[C@@H](C)[C@H](CN(C)Cc2ccc(C(F)(F)F)cc2)OCCCC[C@H](C)O3)cc1`: the cytotoxicity call is “active”.
As to `CO[C@H]1O[C@H](CO)[C@@H](OC(=O)Nc2ccccc2-c2ccccc2)[C@H](OC(=O)Nc2ccccc2-c2ccccc2)[C@@H]1OC(=O)Nc1ccccc1-c1ccccc1`, the cytotoxicity call is “inactive”.
Regarding `COc1ccc(NC(=O)N(C)C[C@@H]2Oc3c(NC(=O)C4CCOCC4)cccc3C(=O)N([C@H](C)CO)C[C@@H]2C)cc1`, the cytotoxicity call is “inactive”.
The entry for `C[C@@H]1CN([C@H](C)CO)C(=O)c2cc(NC(=O)Nc3ccc(C(F)(F)F)cc3)ccc2O[C@@H]1CN(C)S(=O)(=O)c1ccc(Cl)cc1` is “active”; for `COc1ccc(S(=O)(=O)N(C)C[C@H]2OCCCC[C@H](C)Oc3ccc(NS(=O)(=O)c4ccc(Cl)cc4)cc3C(=O)N([C@H](C)CO)C[C@H]2C)cc1` it is “active”.
The entry for `COc1ccc(NC(=O)N(C)C[C@H]2Oc3c(NS(C)(=O)=O)cccc3C(=O)N([C@@H](C)CO)C[C@H]2C)cc1` is “inactive”; for `O=C(C[C@@H]1C[C@H]2c3cc(NC(=O)c4ccc5c(c4)OCO5)ccc3O[C@H]2[C@@H](CO)O1)NCCc1ccccc1` it is “inactive”; for `CCC(C)C(=O)OC1CC(C)C=C2C=CC(C)C(CCC3CC(O)CC(=O)O3)C21` (centres undefined) it is “inactive”.
With `O=C(C[C@H]1CC[C@H]2[C@@H](COC[C@@H](O)CN2Cc2ccccc2F)O1)N[C@H]1CCN(Cc2ccccc2)C1`, the cytotoxicity call was “inactive”.
For `COc1ccc(S(=O)(=O)N[C@@H]2CC[C@@H](CC(=O)N3CCN(c4ccccc4)CC3)O[C@@H]2CO)cc1`, the cytotoxicity call was “inactive”.
For `CCCCS(=N)(=O)CC[C@@H](N)C(=O)O` (some centres undefined), the cytotoxicity call is “inactive”.
For the compound `CC(C)=CCC/C(C)=C/CC/C(C)=C/CC/C(C)=C/CO`, the cytotoxicity call is “inactive”.
Consider `CCC(=O)OCC(=O)C1(OC(=O)CC)C(C)CC2C3CCC4=CC(=O)C=CC4(C)C3(F)C(O)CC21C` (centres undefined), for which the cytotoxicity call was “inactive”.
Consider `COc1ccc(NC(=O)N(C)C[C@H]2Oc3c(NS(=O)(=O)c4cn(C)cn4)cccc3C(=O)N([C@@H](C)CO)C[C@H]2C)cc1`, for which the cytotoxicity call was “inactive”.
`CN(CP(=O)(O)CN1CCOCC1)S(C)(=O)=O`: the cytotoxicity call is “inactive”.
As for `Cl.Clc1ccc(Cn2c(CN3CCCC3)nc3ccccc32)cc1`, the cytotoxicity call was “inactive”.
As to `Nc1cnn([C@H]2O[C@@H](COC(=O)c3ccccc3)[C@@H](O)[C@@H]2O)c(=O)n1`, the cytotoxicity call was “inactive”.
For the compound `C[C@@H]1CN([C@@H](C)CO)C(=O)Cc2cc(NC(=O)Nc3ccc4c(c3)OCO4)ccc2O[C@@H]1CN(C)Cc1ccc(C(=O)Nc2ccccc2N)cc1`, the cytotoxicity call is “active”.
Take `C[C@@H]1CN([C@H](C)CO)C(=O)c2cccc(NC(=O)Nc3ccc(C(F)(F)F)cc3)c2O[C@@H]1CN(C)C(=O)Nc1ccc(F)cc1`: the cytotoxicity call is “inactive”.

The record behind these values is the antibiotic and cytotoxicity screens of Wong et al. (2023).
